Assay results reported in PubChem BioAssay (Tox21).
Results filed as inconclusive are left out. The source made the active and inactive calls. The call rests on the fitted dose curve; in most records, active means well fitted cell-killing curve with a large enough effect in the repeat runs; inconclusive means weak or mixed curves, or effect the other way; inactive means flat fitted curve, though single readings scatter.

Assay: qHTS assay to identify small molecule antagonists of the estrogen receptor alpha (ER-alpha) signaling pathway using the BG1 cell line in the presence of 0.1 nM 17-beta-estradiol - cell viability counter screen (AID 1259241); further: nearly all actives have a fitted effect of over 40% in size
Conditions: VM7Luc4E2 (BG1) viability, CellTiter-Fluor protease, 22 h, 0.1 nM estradiol agonist added; series mostly up to 92.4 µM; activity change, negative = cytotoxicity: at the top concentration
Text: National Center for Advancing Translational Sciences [NCATS]
NIH Chemical Genomics Center [NCGC]
U.S. Environmental Protection Agency [EPA]
National Institutes of Environmental Health Sciences [NIEHS]
National Toxicology Program [NTP]
U.S. Food and Drug Administration [FDA]
Estrogen receptor (ER), a member of the nuclear hormone receptor plays an important role in development, metabolic homeostasis and reproduction. Two subtypes of ER, ER-alpha and ER-beta, have similar expression patterns with some uniqueness in both types. Endocrine disrupting chemicals (EDCs) and their interactions with steroid hormone receptors like ER causes disruption of normal endocrine function. Therefore, it is important to understand the effect of environmental chemicals in ER signaling pathway. For identifying ER antagonists, VM7Luc4E2 cell line was used to screen against Tox21 compound libraries.
VM7Luc4E2 cell line (provided by Denison MS, University of California) endogenously express full-length ER-alpha and is stably transfected with a plasmid containing four estrogen responsive elements (ERE) upstream of a luciferase reporter gene. The current screening for identification of ER-alpha inhibitors against Tox21 compound libraries used lower concentration (0.1 nM) of 17beta-Estradiol as a stimulator. The cytotoxicity of the Tox21 compound libraries against VM7Luc4E2 cell line was tested by measuring live-cell protease activity using CellTiter-Fluor assay in the same wells.
Tox21 Assay Protocol Summary:
VM7Luc4E2 cells were cultured in phenol red free assay medium containing 10% charcoal stripped FBS for 5 days prior to the assay. The cells were dispensed at 4,000 cells/well in 4 uL of assay medium into white wall/solid-bottom 1536-well plates (Corning Life Sciences, Corning, NY) using a Multidrop Combi (ThermoFisher Scientific, Waltham, MA) dispenser. After the assay plates were incubated at 37C and 5% CO2 for 24 hr, 23 nL of compounds dissolved in DMSO, positive controls or DMSO only was transferred to the assay plates by a Pintool station (Kalypsys, San Diego, CA). The transfer of compounds was followed by the addition of 1 uL of 0.1 nM (final concentration) agonist (17beta-Estradiol)/assay medium using a Flying Reagent Dispenser (FRD, Aurora Discovery, San Diego, CA). The plates were incubated at 37C and 5% CO2 for 22 hr. For cytotoxicity assay, 1 uL of CellTiter-Fluor reagent (Promega Corporation, Madison, WI) was added to each well using the FRD and after 30 min incubation at 37C and 5% CO2, The fluorescence intensity was measured using ViewLux plate reader (PerkinElmer, Shelton, CT).
On the % scale 0 is the no-effect control and ±100 the full control effect; potency means the concentration at half of the fitted maximal effect.

Row | SMILES | activity change, negative = cytotoxicity | Potency
1 | CCC(C)C1N=C(C)C(C)S1 (stereo not given) | 13.7% (inactive) | 
2 | C1=COCCC1 | 5.02% (inactive) | 
3 | O=C(O)CNc1ccccc1 | -1.94% (inactive) | 
4 | CO[C@@H]1COCC[C@@H]1N[C@@H]1CC[C@@](C(=O)N2CCc3ncc(C(F)(F)F)cc3C2)(C(C)C)C1 | -4.05% (inactive) | 
5 | Cc1cc(N)n(-c2ccccc2)n1 | 0.654% (inactive) | 
6 | O=C1OC(=O)C2CC=CCC12 (stereo not given) | 6.49% (inactive) | 
7 | O=C(Nc1ccccc1)c1cc([N+](=O)[O-])ccc1Cl | 1.3% (inactive) | 
8 | OCC(O)c1ccccc1 (stereo not given) | 1.41% (inactive) | 
9 | O=P(c1ccccc1)(c1ccccc1)c1ccccc1 | 1.27% (inactive) | 
10 | C=C[Si](OCC)(OCC)OCC | 0.333% (inactive) | 
11 | Cc1nc(C)c(C)nc1C | -1.07% (inactive) | 
12 | C/C(=C\C(C)CC(C)CC(C)C)C1CC(=O)OC1=O (stereo not given) | 4.88% (inactive) | 
13 | CCC(=O)O[C@@H]1C[C@H]2CC[C@]1(C)C2(C)C | -7.57% (inactive) | 
14 | CCCCCCCCNC | -2.9% (inactive) | 
15 | CC(C(=O)O)c1ccc(/C=C2\CCCCC2=O)cc1 (stereo not given) | 9.4% [at 42.5 µM] (inactive) | 
16 | O=C1CCCN1CCO | -14.9% (inactive) | 
17 | CC1(C)CC(O)CC(C)(C)N1[O] | -2.34% (inactive) | 
18 | CCC1=C(C)CN(C(=O)NCCc2ccc(S(=O)(=O)NC(=O)NC3CCC(C)CC3)cc2)C1=O (stereo not given) | -1.1% [at 42.5 µM] (inactive) | 
19 | CC(C)(C(=O)O)c1ccc(C(O)CCCN2CCC(C(O)(c3ccccc3)c3ccccc3)CC2)cc1 (stereo not given) | 0.918% [at 42.5 µM] (inactive) | 
20 | CC(C)(C)N | -0.771% (inactive) | 

Row | SMILES | activity change, negative = cytotoxicity | Potency
21 | CCCC1CCCC(=O)O1 (stereo not given) | -6.28% (inactive) | 
22 | O=S(=O)(O)c1cc(Cl)c(Cl)cc1Cl | 2.94% (inactive) | 
23 | CC(O)CN (stereo not given) | 2.57% (inactive) | 
24 | Nc1cccc2c(=O)[nH][nH]c(=O)c12 | 0% (inactive) | 
25 | CCN(CC)CC(=O)OCC(=O)[C@@]1(O)CC[C@H]2[C@@H]3CCC4=CC(=O)CC[C@]4(C)[C@H]3[C@@H](O)C[C@@]21C | 2.28% [at 42.5 µM] (inactive) | 
26 | CC1=CC(=C(c2ccc(N)cc2)c2ccc(N)cc2)C=CC1=N | -17.9% [at 8.39 µM] (inactive) | 
27 | Clc1cccc(C(c2ccc3nc[nH]c3c2)n2ccnc2)c1 (stereo not given) | 3.34% [at 42.5 µM] (inactive) | 
28 | COc1ccc(/C(C)=C/C(=O)O)c(OC)c1 | 1.8% [at 42.5 µM] (inactive) | 
29 | c1ccc(CCNc2nc(-c3ccccc3)cs2)cc1 | -1.94% [at 42.5 µM] (inactive) | 
30 | SCCOCCOCCS | 1.63% (inactive) | 
31 | CC(C)=CCC[C@H](C)CCO | 6.66% (inactive) | 
32 | CCCCOC(=O)CC#N | 1.34% (inactive) | 
33 | O=C(O)CCc1nc2ccccc2[nH]1 | -3.57% [at 42.5 µM] (inactive) | 
34 | O=C(O)c1ccc(O)c(O)c1 | 8.11% (inactive) | 
35 | O=C1c2ccccc2C(=O)C1c1ccc2cc(S(=O)(=O)O)cc(S(=O)(=O)O)c2n1 |  | 58.9 µM (active)
36 | O=C(O)c1cccc(C(=O)O)c1C(=O)O | 8.08% (inactive) | 
37 | NC(=O)c1ccccc1 | 0% (inactive) | 
38 | C=CC(=O)NC(C)(C)C | 0.978% (inactive) | 
39 | Oc1ccc(Oc2ccccc2)cc1 | -0.321% (inactive) | 
40 | Nc1ccc(F)cc1F | 0% (inactive) | 
